GRK2 aptamer HTS: compounds blocking aptamer binding on GRK2 – biochemical, human GRK2, bead flow cytometry, HTS, primary screen; FAM-aptamer displacement from GRK2; inhibition of aptamer binding, % at 10 µM; AID 488847, 2010; 0.59% of 330,000 active;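 active = inhibition of aptamer binding above 40%, roughly 3 SD of noise, on plates passing a quality check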;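 note: median bead fluorescence of bound FAM aptamer so fluorescent compounds give negative values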
Target sequence (P25098 whole entry, looked up): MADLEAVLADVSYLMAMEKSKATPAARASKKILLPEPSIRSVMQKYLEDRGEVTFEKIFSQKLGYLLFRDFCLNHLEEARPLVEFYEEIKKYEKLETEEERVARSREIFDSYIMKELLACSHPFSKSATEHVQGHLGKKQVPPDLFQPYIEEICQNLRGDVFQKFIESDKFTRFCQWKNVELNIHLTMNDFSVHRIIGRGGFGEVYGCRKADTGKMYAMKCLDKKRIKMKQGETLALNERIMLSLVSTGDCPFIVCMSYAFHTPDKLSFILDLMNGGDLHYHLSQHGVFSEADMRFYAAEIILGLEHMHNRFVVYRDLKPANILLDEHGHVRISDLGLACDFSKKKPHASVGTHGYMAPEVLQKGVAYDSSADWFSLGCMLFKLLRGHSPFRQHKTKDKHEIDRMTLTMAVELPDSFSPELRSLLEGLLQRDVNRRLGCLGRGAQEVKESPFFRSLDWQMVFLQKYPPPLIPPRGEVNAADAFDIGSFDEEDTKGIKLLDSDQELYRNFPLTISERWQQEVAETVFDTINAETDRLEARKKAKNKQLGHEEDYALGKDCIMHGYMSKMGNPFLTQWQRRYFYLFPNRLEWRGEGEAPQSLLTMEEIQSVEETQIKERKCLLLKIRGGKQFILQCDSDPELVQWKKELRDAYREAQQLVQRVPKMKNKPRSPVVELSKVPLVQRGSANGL
B2AR ag: beta2AR agonists driving receptor internalization, primary screen, cell-based, FAP fluorogen, flow cytometry; Beta-2 adrenergic receptor (Homo sapiens), P07550; Am2.2-beta2AR cells; response, % (concentration not given with the values); 0.43% of 340,000 active; AID 504454, 2011;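 active = response above a set limit, near 3 SD of response in nonfluorescent compounds, cut at about 42% in these data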
MEKK3 PB1 HTS: modulators of MEKK3-MEK5 PB1 binding, primary screen, biochemical, wildtype MEKK3, multiplex bead flow cytometry, Alexa488-MEK5 | Mitogen-activated protein kinase kinase kinase 3 (Homo sapiens), Q99759 | bead-based flow cytometry, Alexa488-MEK5 binding to MEKK3; actives lie on both sides; 0 = blocked by unlabeled MEK5, 100 = vehicle | binding response (% of control), % at 10 µM | 1.4% of 290,000 active;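 active = binding response more than 3 SD above or below the average of its plate-row segment, actives on both sides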;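 note: Alexa488 bead fluorescence after subtracting the streptavidin-only scavenger bead signal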
MEKK2 WT-MEK5: modulators of MEK5 binding to wildtype MEKK2, primary screen, biochemical, multiplex bead flow cytometry, Alexa488-MEK5. Mitogen-activated protein kinase kinase kinase 2 (Homo sapiens), Q9Y2U5. Alexa488-MEK5 binding to MEKK2 WT; actives lie on both sides. binding response (% of control), % at 10 µM. 1.1% of 290,000 active; in the data active = binding response below about 67% or above about 130%
MEKK2 mut-MEK5: MEK5 binding signal on mutant MEKK2 PB1, primary screen, biochemical, multiplex bead flow cytometry, Alexa488-MEK5; Alexa488-MEK5 binding to MEKK2 mutant; percent response, % at 10 µM; 0.35% of 290,000 active; AID 1530, 2009; in the data active = percent response above about 24%, passing the limit was not always enough
MEKK2wt confirm: modulators of MEK5 binding to wildtype MEKK2, confirmation, biochemical, single concentration, multiplex bead flow cytometry; 2.4% of 5,900 active; binding response (% of control), % at 10 µM; shares compounds with MEKK3 PB1 HTS; AID 1892, 2009; Alexa488-MEK5 binding to MEKK2 WT; actives lie on both sides; in the data active = binding response below about 16% or above about 210%; inactive = in between
MEKK2mut-MEK5: mutant MEKK2 PB1-MEK5 binding signal retest – biochemical, single concentration, multiplex bead flow cytometry, confirmation. 2% of 5,900 active. AID 1893, 2009. Alexa488-MEK5 binding to MEKK2 mutant. shares compounds with MEKK3 PB1 HTS. percent response, % at 10 µM; in the data active = percent response mostly above about 71%, no sharp cut-off; inactive = mostly below about 38%;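 note: higher means compound restores mutant binding toward wildtype level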
MEKK3 confirm: MEKK3 wild-type PB1 binding to MEK5, inhibitors, confirmation, biochemical, bead multiplex flow cytometry, single concentration, wildtype | shares compounds with MEKK3 PB1 HTS | 1.8% of 5,900 active | Alexa488-MEK5 binding to MEKK3; stronger effect = lower value | binding response (% of control), % at 10 µM | AID 1894, 2009;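 active = binding response below 72% of control, or above a set upper limit, though filed actives all read lower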;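 note: 100% = DMSO only wells and 0% = binding blocked by excess unlabeled MEK5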
* marks the source's active call; other numbers are inactive results; . = no result given; [ ] = dose if it differs, or a comment. The list is not random: actives were taken first. Their share in the collection is about 2.9%.

SMILES	GRK2 aptamer HTS	B2AR ag	MEKK3 PB1 HTS	MEKK2 WT-MEK5	MEKK2 mut-MEK5	MEKK2wt confirm	MEKK2mut-MEK5	MEKK3 confirm
C#CCOCCOCCOCCNc1nc(N2CCN(C(=O)CCCCCCCCCCNC(=O)[C@H](CCCCN)n3cc(CCO)nn3)CC2)nc(N2CCN(C(=O)CCCCCCCCCCNC(=O)[C@H](CCCN=C(N)N)n3cc(C[C@@H](C)CC)nn3)CC2)n1	0.0	19.5	.	.	.	.	.	.
Fc1ccccc1CNC(=S)Nc1cccc(C(F)(F)F)c1	0.0	4.0	134.0*	99.0	-1.0	110.0	8.0	111.0
COc1cc2[nH]c(=O)n(CCCC(=O)N3CC=C(c4ccccc4)CC3)c(=O)c2cc1OC	2.0	1.1	127.0*	120.0	10.0	105.0	4.0	104.0
N/C(COc1cc(Cl)cc(Cl)c1)=N\O	0.0	0.2	135.0*	115.0	25.0	105.0	-2.0	107.0
Oc1c(Cl)cc(Cl)c2cccnc12	.	10.1	99.0	98.0	3.0	.	.	.
CCOC(=O)c1c(C)[nH]c(C(=O)COC(=O)COc2ccccc2C=O)c1C	0.0	-5.9	70.0*[inhibitor]	91.0	-2.0	98.0	2.0	101.0
O=C(/C=C/c1ccccc1)NC1CC2CCC1C2 (configuration not stated)	0.0	-8.0	99.0	100.0	-2.0	.	.	.
Fc1ccc(NC(=S)Nc2cc(Cl)ccc2Cl)cc1	0.0	0.3	115.0	107.0	0.0	.	.	.
COc1ccc(/C(N)=N/OC(=O)Cc2cccs2)cc1OC	6.0	11.1	150.0*	102.0	0.0	93.0	-1.0	98.0
Oc1c(Br)cc(Br)cc1/C=N/Nc1ccc(Cl)nn1	6.0	-9.0	97.0	97.0	8.0	.	.	.
CCOCCCNC(=O)c1cc2c(s1)-c1ccccc1SC2	4.0	20.7	101.0	101.0	-1.0	.	.	.
Cc1c(C)c2ccc(OCC(=O)N3CC[C@@]4(O)CCCC[C@H]4C3)cc2oc1=O	0.0	-16.5	101.0	96.0	-2.0	.	.	.
C=CCNC(=O)c1ccc(-c2ccc([N+](=O)[O-])cc2)o1	4.0	2.3	194.0*	113.0	1.0	103.0	-6.0	101.0
OC(CN1CCCC1)Cn1ccc2ccccc21 (configuration not stated)	0.0	5.2	101.0	146.0*	31.0*	163.0	33.0	105.0
N#CCCSCc1ccc2oc(C(=O)O)cc2c1	0.0	1.2	2.0*[inhibitor]	0.0*[inhibitor]	-45.0	109.0	9.0	109.0
CCCCn1c(N)c(N(CCOC)C(=O)COC(=O)CSc2cc(C)c3ccccc3n2)c(=O)[nH]c1=O	2.0	-0.5	.	.	.	.	.	.
COC(=O)CCC(=O)OC1(C)C(=O)C2=CN(C3CCCC3)C(c3ccc(OC)cc3)=CC2=C(Br)C1=O (configuration not stated)	19.0	-1.6	47.0*[inhibitor]	-8.0*[inhibitor]	-23.0	88.0	0.0	88.0
O=c1oc2ccccc2c(O)c1/C=N/c1ncccn1	3.0	3.6	101.0	97.0	0.0	.	.	.
CCc1ccc(Nc2n[n+](-c3ccccc3)c(/C=C/c3ccccc3)s2)cc1	0.0	.	108.0	189.0*	25.0*	178.0	49.0	102.0
O=C(Nc1ccc(NC(=O)c2sc3ccccc3c2Cl)cc1)c1ccco1	4.0	-4.2	99.0	100.0	8.0	.	.	.
CC1CCN(S(=O)(=O)c2ccc(NC(=O)Cc3ccccc3)cc2)CC1	0.0	3.4	0.0*[inhibitor]	-5.0*[inhibitor]	-40.0	100.0	-4.0	99.0
CCC(CC)n1[nH]c(=O)cc1N	2.0	0.4	128.0*	124.0	11.0	95.0	-4.0	98.0

High-throughput results from PubChem.
